{
  "source": "PubChem BioAssay (NCATS)",
  "note": "A number with no mark means an inactive call. Activity calls are given as the source filed them. Calls come from the whole dose curve; as a rule, active = well fitted activation curve with a large enough effect; inconclusive = small, poorly fitted or top-dose-only effect, or effect the other way; inactive = flat fitted curve, though single readings scatter.",
  "data": [
    {"test": "Cellular Toxicity (caspase-3) Renal Proximal Tubule (AID 667);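 note: cells exposed to compound for 16 hours at 37 °C before detection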", "details": "renal proximal tubule cells, primary cells freshly taken from rat, solvent-only wells 0%, staurosporine 100%; series mostly up to 91.7 µM; caspase-3 activation: at the top concentration", "from_the_text": "NIH Chemical Genomics Center [NCGC]\nNIH Molecular Libraries Screening Centers Network [MLSCN]\nNational Institutes of Environmental Health Sciences [NIEHS]\nNational Toxicology Program [NTP]\nWe have developed a 1536-well cell-based assay for quantitative high throughput screening (qHTS) against a number of cell lines to determine in vitro caspase 3/7 activity of small molecules. This particular assay uses the primary kidney proximal tubule cells freshly isolated from rat.\nNCGC Assay Protocol Summary:\nThe Caspase-Glo 3/7 assay (Promega) is a homogeneous method to measure caspase-3 and caspase-7 activities in cultured cells. The quantitation of caspase 3/7 activity is based on the cleavage of a peptide-aminoluciferin substrate. After caspase cleaves the substrate the free aminoluciferin is liberated and serves as the substrate of luciferase, which generates the light. The luminescent signal is proportional to the amount of caspase 3/7 activity present.\nUsing the Caspase-Glo 3/7 assay, the amount of caspase 3/7 activity was measured in the rat kidney proximal tubule cells with complete culture medium following compound treatment for 16 hours. The assay was performed in opaque white 1536-well plates. In the screen, staurosporine and doxorubicin were used as positive controls. Library compounds were measured for their ability to cause the activation of caspase 3/7 in the cell line, as reflected by an increase in luminescence signal, in a concentration-dependent manner. Data were normalized to the controls for basal activity (DMSO only) and 100% stimulation (10 uM staurosporine). AC50 values were determined from concentration-response data modeled with the standard Hill equation.\nqHTS protocol for caspase 3/7 assay in rat kidney proximal tubule cells\n[Step] [Parameter] [Value] [Description]\n1. Reagent; 5 uL; 1000 rat kidney proximal tubule cells/well\n2. Time; 5 hr; 37 °C incubation\n4. Controls; 23 nL; doxorubicin 7 pM to 100 uM & staurosporine 1.4 pM to 20 uM\n5. Time; 16 hr; 37 °C incubation\n6. Reagent; 5 uL; Caspase-Glo 3/7 reagent\n7. Time; 1 hr; Room Temperature\n8. Detection; Luminescence; Viewlux plate reader\nKeywords: caspase 3/7, apoptosis, rat kidney proximal tubule cells, luminescence, NTPHTS, NTPHTS_NCGC, NIEHS, EPA, DSSTox, MLSMR, MLSCN, NIH Roadmap, qHTS, NCGC", "units": {"caspase-3 activation": "%"}, "values": [
      {"molecule": "Brc1ccccc1-c1ccccc1", "caspase-3 activation": 7.04},
      {"molecule": "CCCCC(CC)COC(=O)c1ccccc1C(=O)O", "note": "(centres undefined)", "caspase-3 activation": -3.8},
      {"molecule": "CCCC(=O)c1cc(O)c(O)cc1O", "caspase-3 activation": -5.58},
      {"molecule": "CC(C)C(C)(C)C(C)(C)C(C)(C)S", "caspase-3 activation": 0.94},
      {"molecule": "Oc1ccccc1", "caspase-3 activation": 1.59},
      {"molecule": "Nc1c2ccccc2nc2ccccc12", "caspase-3 activation": 17.5},
      {"molecule": "CC(=O)OC/C=C(C)/C=C/C=C(C)/C=C/C1=C(C)CCCC1(C)C", "caspase-3 activation": -6.14},
      {"molecule": "CC(C)(c1ccc(O)cc1)c1ccc(O)cc1", "outcome": "inactive"},
      {"molecule": "O=C(c1ccccc1)c1ccccc1", "caspase-3 activation": 13.9},
      {"molecule": "CCCCCCCCCCCCCCCC[n+]1ccccc1", "caspase-3 activation": 13.5},
      {"molecule": "Cc1cc(C(C)(C)C)c(O)c(C(C)(C)C)c1", "caspase-3 activation": 1.46},
      {"molecule": "Cc1ccc(O)cc1", "caspase-3 activation": 2.98},
      {"molecule": "C1=CC2C3C=CC(C3)C2C1", "note": "(centres undefined)", "caspase-3 activation": -4.56},
      {"molecule": "O=C(NO)c1ccccc1", "caspase-3 activation": -4.67},
      {"molecule": "COc1cc(C=O)ccc1O", "caspase-3 activation": -1.74},
      {"molecule": "CC(C)(C)c1ccc(O)c(O)c1", "caspase-3 activation": -13.5},
      {"molecule": "Nc1cccc2c(N)cccc12", "caspase-3 activation": -1.12},
      {"molecule": "OCc1c[nH]c2ccccc12", "caspase-3 activation": 0.999},
      {"molecule": "c1ccc2occc2c1", "caspase-3 activation": 3.95}
    ]}
  ]
}
